Source: PubChem BioAssay
SRC1 inh: SRC1 coactivator transcriptional activity inhibitors, primary screen, cell-based, luminescence. inhibition, % at 3.6 µM. HEK293 GAL4-SRC1 luciferase reporter. AID 588354, 2011. Nuclear receptor coactivator 1 (Homo sapiens), Q15788. 360,000 tested, 0.12% active;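 active = inhibition above the campaign mean plus 3 SD, with each screening campaign given its own cutoff, cut at about 60% in these data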
SRC2 inh: inhibition of GAL4-SRC2 driven luciferase reporter, primary screen, SRC2 inhibitor project, cell-based, luminescence; Nuclear receptor coactivator 2 (Homo sapiens), Q15596; AID 651957, 2012; 370,000 tested, 0.17% active; inhibition, % at 9 µM; HEK293 GAL4-SRC2 luciferase reporter;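 active = inhibition above the mean inhibition of all tested compounds plus 3 SD, set per campaign, cut at about 52% in these data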
Gli-Sufu antag: Gli-Sufu pathway antagonists, primary screen, luciferase luminescence, Sufu-KO-LIGHT cells, uHTS; Sufu-KO-LIGHT fibroblasts, Gli luciferase reporter luminescence; inhibition, % at 5 µM; 340,000 tested, 0.74% active;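 active = inhibition above about 55%, limit read from the data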
NR2F2 inh: NR2F2 transcriptional activity inhibitors, primary screen, cell-based, luciferase reporter, HEK293T, luminescence; COUP transcription factor 2 (Homo sapiens), P24468; HEK293T NGFI-A luciferase reporter; inhibition, % at 8.6 µM; 370,000 tested, 0.7% active; AID 686940, 2013;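 active = inhibition above a per-plate cutoff, mean inhibition of test wells between control levels plus 3 SD, cut at about 38% in these data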;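 also: cells cotransfected with COUP-TFII expression vector driving the NGFI-A reporter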
NCOA3 inh: SRC3 coactivator transcriptional activity inhibitors, primary screen, cell-based, luminescence | 360,000 tested, 0.17% active | Nuclear receptor coactivator 3 (Homo sapiens), Q9Y6Q9 | AID 588352, 2011 | HEK293 GAL4-SRC3 luciferase reporter | inhibition, % at 3.6 µM;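 active = inhibition above a per-campaign cutoff, the mean of all compounds plus 3 SD, cut at about 60% in these data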;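 also: higher means less SRC3-driven luciferase light from the GAL4 reporter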
LRH-1 inv ag: LRH-1 (NR5A2) inverse agonists, primary screen, cell-based, luminescence, HEK293T, StAR-luciferase reporter; Nuclear receptor subfamily 5 group A member 2 (Homo sapiens), O00482; LRH-1 transfected, 24 h; inhibition, % at 3.6 µM; 360,000 tested, 0.13% active;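 active = inhibition above the mean inhibition of all tested compounds plus 3 SD, cut at about 73% in these data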
Gal4-VP16 ctr: Gal4-VP16 luciferase reporter inhibitors, counter-screen for COUP-TFII antagonist project, cell-based, luminescence, HEK293; AID 687007, 2013; shares compounds with NR2F2 inh; 2,500 tested, 25% active; inhibition, % at 8.5 µM; in the data active = inhibition above about 13%
NR2F2 inh conf: NR2F2 transcriptional activity inhibitors, confirmation, cell-based, luciferase reporter, HEK293, triplicate. inhibition, % at 8.5 µM. 2,500 tested, 45% active. shares compounds with NR2F2 inh. HEK293 NGFI-A luciferase reporter, luminescence;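 active = mean inhibition over three repeats above a set limit taken from the earlier primary screen, cut at about 38% in these data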
Numbers stand for hits. Hits are enriched below; roughly 1.3% of the tested compounds scored in any of these assays.

For CC1(C)CC(=O)C=C(Nc2ccccc2NC(=O)c2ccc(F)cc2F)C1 the results were SRC2 inh inactive and NR2F2 inh inactive.
`Cc1ccc(OCC(=O)c2cc(C)n(CC(F)(F)F)c2C)c([N+](=O)[O-])n1` gave SRC1 inh inactive, SRC2 inh inactive, Gli-Sufu antag inactive, NR2F2 inh inactive, NCOA3 inh inactive and LRH-1 inv ag inactive.
For Cc1nc(NCc2ccccn2)c2ccccc2n1 the results were SRC1 inh inactive, SRC2 inh inactive, Gli-Sufu antag inactive, NR2F2 inh 43, NCOA3 inh inactive, LRH-1 inv ag inactive, Gal4-VP16 ctr inactive and NR2F2 inh conf inactive.
For OC(c1ccccc1)(c1ccccc1)C1CCN(CCCOc2ccccn2)CC1 the results were SRC2 inh inactive and NR2F2 inh inactive.
Screening Cc1cc(O)c(Sc2ncn[nH]2)cc1NS(=O)(=O)c1ccc(Cl)cc1 returned SRC1 inh inactive, SRC2 inh inactive, Gli-Sufu antag inactive, NR2F2 inh inactive, NCOA3 inh inactive and LRH-1 inv ag inactive.
For COc1ccc(C(=O)C(=O)N2CCN(C(=O)c3ccccc3C(F)(F)F)CC2)cc1OC the results were SRC2 inh inactive and NR2F2 inh inactive.
COC(=O)C1=C(C)N(C)C(=NCc2ccc(OC)cc2)NC1c1ccc(F)cc1 (stereo not drawn) was read as SRC2 inh inactive and NR2F2 inh inactive.
`O=C(c1ccc(CNS(=O)(=O)c2ccccc2)cc1)N1CCN(Cc2ccccc2)CC1` gave SRC1 inh inactive, SRC2 inh inactive, Gli-Sufu antag inactive, NR2F2 inh 58, NCOA3 inh inactive, LRH-1 inv ag inactive, Gal4-VP16 ctr inactive and NR2F2 inh conf inactive.
`COC[C@H]1CCCN1c1ccc2c(c1)O[C@@H]1CCN(C1)S2(=O)=O` gave SRC2 inh inactive and NR2F2 inh inactive.
For CCOc1cc(/C=N/NC(=O)c2cccnc2)ccc1O the results were SRC1 inh inactive, SRC2 inh inactive, Gli-Sufu antag inactive, NR2F2 inh inactive, NCOA3 inh inactive and LRH-1 inv ag inactive.
Screening CCCn1c(C)cc(C(=O)CN2C(=O)c3ccccc3S2(=O)=O)c1C returned SRC1 inh 75, SRC2 inh 82, NR2F2 inh 85, NCOA3 inh 73, LRH-1 inv ag 81, Gal4-VP16 ctr 77 and NR2F2 inh conf 91.
`O=C(COc1ccc(Br)cc1Br)NC1CCCC1` gave SRC1 inh inactive, SRC2 inh inactive, Gli-Sufu antag inactive, NR2F2 inh 47, NCOA3 inh inactive, LRH-1 inv ag inactive, Gal4-VP16 ctr inactive and NR2F2 inh conf inactive.
Screening COc1ccccc1NS(=O)(=O)c1ccc(C)c(C(=O)NC2CCN(Cc3ccccc3)CC2)c1 returned SRC1 inh inactive, SRC2 inh inactive, Gli-Sufu antag inactive, NR2F2 inh 47, NCOA3 inh inactive, LRH-1 inv ag inactive, Gal4-VP16 ctr inactive and NR2F2 inh conf inactive.
Screening COc1c(Cl)cc(Cl)cc1/C=N/NC(=O)c1nnn(-c2nonc2N)c1CN1CCC(C)CC1 returned SRC1 inh inactive, SRC2 inh inactive, Gli-Sufu antag inactive, NR2F2 inh inactive, NCOA3 inh inactive and LRH-1 inv ag inactive.
`Cc1cc(Cl)c(S(=O)(=O)N2CCN(c3ccccn3)CC2)cc1OCC(=O)NC1CCCCC1` gave SRC1 inh inactive, SRC2 inh inactive, Gli-Sufu antag inactive, NR2F2 inh 43, NCOA3 inh inactive, LRH-1 inv ag inactive, Gal4-VP16 ctr inactive and NR2F2 inh conf inactive.
For CCN(CC)c1ccc(/C=C/c2cccc[n+]2C)c(OC)c1 the results were SRC1 inh inactive, SRC2 inh inactive, Gli-Sufu antag 89, NR2F2 inh 78, NCOA3 inh inactive, LRH-1 inv ag 82, Gal4-VP16 ctr 19 and NR2F2 inh conf 74.
For CN(C)c1ccc(C(=O)NCCc2ccccc2-c2ccccc2CCC(=O)NCc2ccccc2)cc1 the results were SRC2 inh inactive and NR2F2 inh inactive.
CN(Cc1ccccc1)C(=O)c1cccc(NC(=O)Cc2ccc(NC(=O)C3CCCN(C(=O)CCc4ccccc4)C3)cc2)c1 (stereo not drawn) was read as SRC1 inh inactive, SRC2 inh inactive, Gli-Sufu antag inactive, NR2F2 inh inactive, NCOA3 inh inactive and LRH-1 inv ag inactive.
Screening S=C(NCCSCc1ccc(Cl)cc1Cl)Nc1ccccc1 returned SRC1 inh inactive, SRC2 inh inactive, Gli-Sufu antag inactive, NR2F2 inh inactive, NCOA3 inh inactive and LRH-1 inv ag inactive.
For CCc1ccc(-c2nc(CN3CCCC(C(=O)NCCc4ccc(OC)c(OC)c4)C3)c(C)o2)cc1 (stereo not drawn) the results were SRC1 inh inactive, SRC2 inh inactive, Gli-Sufu antag inactive, NR2F2 inh 49, NCOA3 inh inactive, LRH-1 inv ag inactive, Gal4-VP16 ctr inactive and NR2F2 inh conf inactive.
For CC(C)c1nc(N2CCN(C(=O)c3ccco3)CC2)c(C#N)c2c1COC(C)(C)C2 the results were SRC1 inh inactive, SRC2 inh inactive, Gli-Sufu antag inactive, NR2F2 inh inactive, NCOA3 inh inactive and LRH-1 inv ag inactive.
Screening CC(COc1ccc(Cl)cc1)CN1CCC(C(O)(c2ccccc2)c2ccccc2)CC1 (stereo not drawn) returned SRC2 inh inactive and NR2F2 inh inactive.
For COc1ccc(-c2cc(C3CCN(c4ccc(C(C)=O)cc4[N+](=O)[O-])CC3)[nH]n2)cc1 the results were SRC1 inh inactive, SRC2 inh inactive, Gli-Sufu antag inactive, NR2F2 inh 42, NCOA3 inh inactive, LRH-1 inv ag inactive, Gal4-VP16 ctr inactive and NR2F2 inh conf inactive.
Screening COc1ccc(NC(=O)COc2ccccc2Cc2ccccc2)cc1S(N)(=O)=O returned SRC1 inh inactive, SRC2 inh inactive, Gli-Sufu antag inactive, NR2F2 inh 44, NCOA3 inh inactive, LRH-1 inv ag inactive, Gal4-VP16 ctr inactive and NR2F2 inh conf inactive.
Screening O=C(Nc1nc2cc3c(cc2s1)OCO3)C1=COCCO1 returned SRC1 inh inactive, SRC2 inh inactive, Gli-Sufu antag inactive, NR2F2 inh 54.3, NCOA3 inh inactive, LRH-1 inv ag inactive, Gal4-VP16 ctr inactive and NR2F2 inh conf inactive.
Screening O=C(N1CCC(Cc2ccccc2)CC1)n1ncc(C(O)(c2ccccc2)c2ccccc2)n1 returned NR2F2 inh inactive.
For N#Cc1ccc(Cn2nnc(-c3ccc(N4CCOCC4)cc3)n2)cc1 the results were SRC2 inh inactive and NR2F2 inh inactive.
